# Rab9 promoter act – activators of Rab9 promoter | Huh7 Rab9 promoter-luciferase reporter, luminescence, 24 h | Potency, µM (highest dose often 9.22 µM), inactives show at the highest dose activation, negative = inhibition, hits mostly activators | 2.8% of 320,000 active | AID 485297; also: % of control where 0% means no effect; nearly all actives have a fitted effect of over 60% in size
#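 Quantitative HTS format; Huh7 Rab9-luciferase reporter cells (1500/well) receive compound 2 h post-plating, incubate 24 h at 37 °C, then get luciferase reagent for 10 min before luminescence reading.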
# SMN2 splice enh – SMN2 splice variant enhancement. HEK293 SMN2-luciferase splicing reporter, luminescence, 30-36 h. Potency, µM (doses to about 46.1 µM), without a hit: at the top dose activity change, positive = activation, usual class: activators. 2.8% of 210,000 active; also: % of control where 0% means no effect; nearly all actives have a fitted effect of over 55% in size
#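 HEK293 cells carry an SMN2 […]–luciferase reporter in which exon 7 inclusion puts luciferase in frame. Cells were plated 10-12 h before compound addition, then incubated 30-36 h at 37C. ONE-Glo luminescence was read; sodium butyrate at 4.5 mM final served as control.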
# KinaseGlo FLuc – blocks Kinase-Glo luciferase, a counter-screen artifact | Kinase-Glo luciferase, ATP luminescence, 8 min | 0.28% of 200,000 active | Potency, µM (titrated, usually from 38.3 µM), without a hit: at the highest dose activity change, negative = inhibition, usual class: inhibitors | AID 1379 | Q27757; also: % is scaled to controls: 0 for no effect and ±100 for the full control effect; nearly all actives have a fitted effect of over 60% in size
#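 Recombinant Kinase-Glo luciferase, 10 uM ATP (linear range), luciferin; imidazole pH 7.2 / KCl / MgCl2 / Tween / BSA buffer; 8 min RT; luminescence.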
# NPC1 prom act – NPC1 promoter activation | Huh7 NPC1 promoter luciferase reporter, 24 h | Potency, µM (top dose mostly 9.22 µM), without a hit: at the top dose activation, hits mostly activators | 2.4% of 320,000 active; also: % of control where 0% means no effect; nearly all actives have a fitted effect of over 60% in size
#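 Huh7 reporter cells (NPC1 promoter driving luciferase) are dosed with compound for 24 h at 37 °C, 5% CO2; luciferase detection reagent is then added and luminescence measured after 10 min at ambient temperature.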
# ELG1 genotoxic – inducers of genotoxicity in HEK293T ELG1-luciferase cells | 1.3% of 330,000 active | HEK293T ELG1-luciferase reporter, luminescence, 16 h | Potency, µM (titrated, usually from 46 µM), for inactives: at the highest dose activity change, positive = activation, actives largely listed as activators; also: % of control where 0% means no effect; nearly all actives have a fitted effect of over 60% in size
#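 HEK293T cells expressing luciferase-tagged ELG1 were exposed to compound or DMSO vehicle for 16 hr at 37 °C and 5% CO2. Luciferase activity was then measured with ONE-Glo after 30 min at room temperature.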
# FLuc counter – counter-screen for miR-21 project: firefly luciferase inhibitors or activators; AID 588342; purified FLuc, Km substrates, luminescence inhibition; P08659; Potency, µM (highest dose often 57.5 µM), for inactives: top-dose activity change, negative = inhibition, usual class: inhibitors; 6.9% of 360,000 active;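 also: plate controls were vehicle for no effect and reference inhibitor for full effect; nearly all actives have a fitted effect of over 55% in size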
# Target sequence (P08659 whole entry, looked up): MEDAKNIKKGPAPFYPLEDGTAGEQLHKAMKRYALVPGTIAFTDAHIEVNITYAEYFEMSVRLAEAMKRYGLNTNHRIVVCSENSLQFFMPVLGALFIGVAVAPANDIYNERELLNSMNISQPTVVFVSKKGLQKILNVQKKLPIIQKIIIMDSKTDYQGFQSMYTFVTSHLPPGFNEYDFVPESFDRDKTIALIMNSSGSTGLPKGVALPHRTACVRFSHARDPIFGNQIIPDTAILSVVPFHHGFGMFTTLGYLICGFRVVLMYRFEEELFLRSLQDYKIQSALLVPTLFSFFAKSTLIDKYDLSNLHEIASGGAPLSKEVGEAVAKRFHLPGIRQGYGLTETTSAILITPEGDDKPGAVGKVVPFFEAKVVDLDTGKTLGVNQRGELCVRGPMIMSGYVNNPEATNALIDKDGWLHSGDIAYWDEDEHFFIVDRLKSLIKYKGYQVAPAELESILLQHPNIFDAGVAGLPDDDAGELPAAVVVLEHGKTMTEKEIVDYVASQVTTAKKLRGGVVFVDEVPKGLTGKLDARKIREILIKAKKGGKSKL
#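 Purified P. pyralis luciferase (10nM final) with 10uM D-luciferin and 10uM ATP (Km levels) in 50mM Tris acetate pH 7.5, 10mM Mg acetate, 0.01% Tween-20, 0.05% BSA; qHTS 6-point titration, ~60 µM downward; luminescence read.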
# * marks the source's active call; other numbers are inactive results; ? = inconclusive; · = not tested or not shown; [ ] = remark or other dose. Most compounds without a hit are left out; they make up all but 7.5% or so of the library. Calls follow the shape of the dose curve; as a rule, active = well fitted curve in the direction sought with a large enough effect; inconclusive = small, poorly fitted or top-dose-only effect, or another doubt; inactive = no such curve, though single readings can be large; an effect the other way counts as inactive or inconclusive. Potency is read from the fitted curve at half-maximal effect.
SMILES,Rab9 promoter act,SMN2 splice enh,KinaseGlo FLuc,NPC1 prom act,ELG1 genotoxic,FLuc counter
COc1cccc(CNC(=O)c2sc3ncccc3c2-n2c(C)ccc2C)c1OC,·,·,·,·,·,3%
COc1ccc(/C=C/c2ccncc2)cc1OC,4%,10µM*,-10%,0%,23µM*,?
Cn1ccnc1SCC(=O)Nc1ccccc1,-1%,6%,-4%,1%,2%,-15%
Cn1ccnc1SCC(=O)Nc1cccc(S(=O)(=O)N2CCCCC2)c1,-5%,14%,2%,-2%,-6%,-1%
O=C(Nc1cccc(C(=O)N2CCN(c3cccc(Cl)c3)CC2)c1)c1nsc2ccccc12,·,·,·,·,·,2.7µM*
CC(Oc1ccccc1)C(=O)N1CCN(Cc2cc(=O)n3nc(-c4ccccc4Cl)sc3n2)CC1 (stereo not drawn),·,·,·,·,·,-6%
Cc1ccc(S(=O)(=O)Nc2cccc(-c3cn4cccc(C)c4n3)c2)c(C)c1,·,-17%,·,·,·,?
Cc1c(CC(=O)NCC(C)C)c(=O)oc2cc3c(cc12)CCC(C)(C)O3,26%,·,·,-6%,1%,?
CCOCCn1ccc2c(OCC(=O)NCc3ccc(F)cc3)cccc2c1=O,·,·,·,·,·,-1%
O=C(CSCc1ccc(F)cc1)Nc1ccccc1,-2%,6%,1%,5%,9%,-22%
CC(=O)c1cccc(NC(=S)NC(=O)c2ccc(Cl)cc2)c1,?,16µM*,1%,?,?,13µM*
COc1ccc(NC(=O)c2nnn(CC(=O)Nc3ccc4c(c3)OCO4)c2N)c(OC)c1,18%,·,·,19%,1%[9.26 µM],1.9µM*
Cn1ccnc1Sc1ccc(/C=N/NC(=O)c2ccccc2O)cc1[N+](=O)[O-],1%,-7%,4%,3%,7%,5.4µM*
CCC(Sc1nc2ncccc2[nH]1)C(=O)Nc1cccc(OC)c1 (stereo not drawn),·,·,·,·,·,3%
COc1ccc(NC(=O)c2ccc(OCC3CCCO3)cc2)cc1OC (stereo not drawn),17%,·,·,-1%,10%,15µM*
Cc1cccc(NC(=O)CN2C(=O)N/C(=C\c3ccc(N4CCOCC4)cc3)C2=O)c1,?,11µM*,3%,?,?,3µM*
Cc1cccnc1Nc1nc(-c2ccccc2)cs1,3.5µM*,·,·,3.2µM*,2.6µM*,1.9µM*
C=CCNC(=O)c1nn2cccnc2c1Cl,7%,25%,2%,5%,3%,-2%
O=C(c1ccccc1)c1ccc2nc(-c3ccc(NC(=O)c4ccccc4F)cc3)[nH]c2c1,15%,-18%,-3%,3%,?,-20%
c1ccc2cc(OCc3nc4ccccc4[nH]3)ccc2c1,2µM*,2.8µM*,-11%,2.2µM*,?,1.9µM*
O=C(Nc1ccccc1F)c1ccc(-n2cncn2)nc1,3%,·,·,-1%,0%,-2%
COc1ccc(S(=O)(=O)c2c(O)c3ccc(C(=O)Nc4ccccc4F)cc3[nH]c2=O)cc1,4%,·,·,-4%,0%[9.26 µM],-17%
Cc1cc(CN2CCCC(N3CCc4ccccc4C3)C2)cc(C)c1O (stereo not drawn),3%,·,·,3%,0%,0%
O=c1c(-c2ccc(F)cc2)coc2c3c(ccc12)OCCO3,1.3µM*,?,-4%,3.5µM*,2.6µM*,?
COc1ccc(C2CC(=O)N(CC(=O)Nc3ccc(C(F)(F)F)cc3)c3ccccc3S2)cc1 (stereo not drawn),·,-13%,·,·,·,11µM*
SMILES,Rab9 promoter act,SMN2 splice enh,KinaseGlo FLuc,NPC1 prom act,ELG1 genotoxic,FLuc counter
O=C(Nc1nc2cc3c(cc2s1)OCCO3)c1ccc(N2C(=O)CCC2=O)cc1,12%,·,·,?,5%,?
CCOc1cccc2sc(NN)nc12,-3%,-18%,-17%,-2%,7%,?
CCn1nc(C)cc1C(=O)N1CCc2c([nH]c3ccccc23)C1c1cc(F)ccc1F (stereo not drawn),?,·,·,?,?,21µM*
CCc1nnc(/N=C/c2c(O)n(-c3ccc(Cl)cn3)c(=O)c3ccccc23)s1,0%,-6%,-1%,2%,-2%,2.7µM*
Oc1ccc(/C=N/Nc2ccc(C(F)(F)F)cn2)cc1,3.5µM*,16µM*,-1%,?,?,17µM*
O=C(CSc1nnc(NC(=O)c2cccc(Cl)c2)s1)NCC1CCCO1 (stereo not drawn),23%,·,·,20%,?,6.7µM*
CC(=O)Nc1nc2cc3c(cc2s1)OCO3,4µM*,?,-16%,?,?,19µM*
COc1ccc2nc(NC(=O)Cc3cccs3)sc2c1,2.8µM*,10%,-4%,2.8µM*,6.5µM*,12µM*
CCSc1ccc([C@@H]2[C@H]3C(=O)N(CC)C(=O)[C@H]3[C@]3(C(=O)OC)CCCCN23)cc1OC,·,·,·,·,-2%,·
O=C(Cn1cc(S(=O)(=O)Cc2cccc(Cl)c2)c2ccccc21)NCCc1ccccc1,·,·,·,·,·,-1%
O=C(N/N=C/c1ccc2ccccc2c1)c1ccc(COc2ccc3c(c2)CCC3)o1,?,?,-1%,?,?,2.7µM*
COc1ccc(-c2cc(C(=O)NCc3cccs3)no2)cc1,4.5µM*,·,·,2.5µM*,?,?
CCC(C)(C)c1ccc(Oc2ccc(N)cc2)cc1,-53%,-19%,5%,-44%,-11%,?
C=C(C)C1CC=C(C)/C(=N/NC(=O)COc2ccccc2Cl)C1 (stereo not drawn),-8%,-24%,-2%,1%,-7%,5%
O=C(Nc1ccc2nc(-c3ccccc3)oc2c1)c1ccco1,3.2µM*,?,1%,?,?,21µM*
CCc1ccc(-n2c(C)cc(/C=N/NC(=O)OC)c2C)cc1,2%,3%[1.84 µM],0%,1%,14%,19µM*
Oc1ccc2ccccc2c1CNc1ccc(Br)cn1,1%,·,·,-3%,13%,24µM*
COCC(=O)n1nc(-c2ccc(C)cc2)nc1NCc1ccc(F)cc1,23%,?,-3%,16%,18%,-18%
NC(=O)C1CC(=O)N(c2ccc(OCc3ccc(F)cc3)cc2)C1 (stereo not drawn),?,·,·,2.5µM*,18µM*,?
CSc1nc2ccc(NC(=O)CSc3nnc(N)s3)cc2s1,15%,9%,-3%,9%,?,21µM*
COc1ccccc1C(=O)Nc1ccc2c(C)cc(=O)oc2c1,1.6µM*,·,·,2µM*,?,?

# Screens deposited in PubChem BioAssay by National Center for Advancing Translational Sciences (NCATS).
